This is an account of results in PMC7862700, “An all-to-all approach to the identification of sequence-specific readers for epigenetic DNA modifications on cytosine”.

What all share (experiment): DAPPL (digital affinity profiling via proximity ligation, sequencing); 10 mM Tris-HCl pH 7.5, 50 mM NaCl, 1 mM DTT, 4% glycerol, room temperature, 30 min; GST-TFs on glutathione beads, 16-mer random dsDNA library, 0.1% formaldehyde crosslink after washing; high values mean tight binding
One test has as its target T1, FLI1 (Homo sapiens, UniProt Q01543 1-452).
T1 sequence: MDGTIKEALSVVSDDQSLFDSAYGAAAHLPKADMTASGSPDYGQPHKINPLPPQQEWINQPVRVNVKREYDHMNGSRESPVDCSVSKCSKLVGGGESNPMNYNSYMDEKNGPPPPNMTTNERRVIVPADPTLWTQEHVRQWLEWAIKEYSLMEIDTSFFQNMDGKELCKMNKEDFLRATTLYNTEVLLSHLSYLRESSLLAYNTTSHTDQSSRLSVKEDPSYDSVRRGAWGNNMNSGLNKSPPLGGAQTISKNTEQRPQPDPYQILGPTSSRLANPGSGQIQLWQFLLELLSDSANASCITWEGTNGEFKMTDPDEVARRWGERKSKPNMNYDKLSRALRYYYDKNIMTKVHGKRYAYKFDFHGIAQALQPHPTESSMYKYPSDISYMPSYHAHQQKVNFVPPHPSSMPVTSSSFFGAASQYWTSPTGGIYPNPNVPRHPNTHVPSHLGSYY
As to conditions: protein: recombinant; tags: N-terminal GST; dsDNA, one strand shown. A digest of the protocol: (§1)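 The binding signal reported is, for every hexamer, its read frequency for a factor over its read frequency for the tag-only sample. Reads came from pools of yeast-expressed, GST-fused human transcription factors on glutathione beads, barcoded with DNA and mixed with that sample, which were incubated with 200 nmole of a random double-stranded 16-mer DNA library in Tris/NaCl/DTT/glycerol buffer at room temperature for 30 min. After washing, the pools were crosslinked with 0.1% formaldehyde, proximity-ligated with BsaI/T4 ligase for 1 h at 37 °C, PCR-amplified and sequenced on an Illumina NextSeq500.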

The next test has as its target T2, ELK1 (Homo sapiens, UniProt P19419 1-428).
T2 sequence: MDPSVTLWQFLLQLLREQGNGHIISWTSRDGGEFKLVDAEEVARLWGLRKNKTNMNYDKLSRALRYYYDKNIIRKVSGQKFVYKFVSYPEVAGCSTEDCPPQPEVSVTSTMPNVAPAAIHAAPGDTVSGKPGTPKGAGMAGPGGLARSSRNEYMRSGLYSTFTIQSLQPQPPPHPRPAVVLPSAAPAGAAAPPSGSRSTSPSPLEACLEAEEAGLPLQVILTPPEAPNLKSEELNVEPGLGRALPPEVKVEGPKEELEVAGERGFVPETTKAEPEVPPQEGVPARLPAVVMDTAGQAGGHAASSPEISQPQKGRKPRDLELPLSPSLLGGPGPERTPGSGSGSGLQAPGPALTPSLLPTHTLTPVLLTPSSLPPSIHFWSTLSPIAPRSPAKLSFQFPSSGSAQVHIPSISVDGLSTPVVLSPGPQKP
As to conditions: protein: recombinant; tags: N-terminal GST; dsDNA, one strand shown. In outline:
as §1

In the next test the target is T3, GABPA (Homo sapiens, UniProt Q06546 1-454).
T3 sequence: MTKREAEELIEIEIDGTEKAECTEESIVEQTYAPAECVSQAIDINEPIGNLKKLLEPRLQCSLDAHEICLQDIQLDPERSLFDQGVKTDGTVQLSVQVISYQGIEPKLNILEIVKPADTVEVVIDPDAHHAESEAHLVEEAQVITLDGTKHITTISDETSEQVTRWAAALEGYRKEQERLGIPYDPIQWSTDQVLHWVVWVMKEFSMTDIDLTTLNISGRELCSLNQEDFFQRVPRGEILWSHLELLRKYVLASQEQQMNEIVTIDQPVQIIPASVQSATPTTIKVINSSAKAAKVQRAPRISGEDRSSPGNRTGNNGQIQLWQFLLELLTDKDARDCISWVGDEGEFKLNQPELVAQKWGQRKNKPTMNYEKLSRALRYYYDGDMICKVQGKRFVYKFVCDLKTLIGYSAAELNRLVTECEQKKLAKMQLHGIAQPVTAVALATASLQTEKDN
Conditions: protein: recombinant; tags: N-terminal GST; dsDNA, one strand shown. In outline:
as §1

In the next test the target is T4, ERG (Homo sapiens, UniProt P11308 1-479).
T4 sequence: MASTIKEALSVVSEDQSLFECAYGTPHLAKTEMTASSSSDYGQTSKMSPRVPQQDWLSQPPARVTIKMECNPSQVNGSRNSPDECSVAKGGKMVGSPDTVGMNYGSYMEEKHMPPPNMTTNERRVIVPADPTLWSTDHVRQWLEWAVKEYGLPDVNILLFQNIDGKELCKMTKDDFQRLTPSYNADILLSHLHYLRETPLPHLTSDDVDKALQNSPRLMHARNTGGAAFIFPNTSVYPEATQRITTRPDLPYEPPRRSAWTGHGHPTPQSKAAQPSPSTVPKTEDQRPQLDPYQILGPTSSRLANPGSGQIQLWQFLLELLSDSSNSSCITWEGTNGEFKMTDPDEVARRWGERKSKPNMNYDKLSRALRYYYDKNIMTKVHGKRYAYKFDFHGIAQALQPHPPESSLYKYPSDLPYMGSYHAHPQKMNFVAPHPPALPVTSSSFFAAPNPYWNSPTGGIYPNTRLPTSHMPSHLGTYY
As to conditions: protein: recombinant; tags: N-terminal GST; dsDNA, one strand shown. A digest of the protocol: as §1

The next test deals with ELF1 (Homo sapiens, UniProt P32519 1-619). Conditions: protein: recombinant; tags: N-terminal GST; dsDNA, one strand shown. In outline:
as §1

For a further test, the target named is T5, EHF (Homo sapiens, UniProt Q9NZC4 1-300).
T5 sequence: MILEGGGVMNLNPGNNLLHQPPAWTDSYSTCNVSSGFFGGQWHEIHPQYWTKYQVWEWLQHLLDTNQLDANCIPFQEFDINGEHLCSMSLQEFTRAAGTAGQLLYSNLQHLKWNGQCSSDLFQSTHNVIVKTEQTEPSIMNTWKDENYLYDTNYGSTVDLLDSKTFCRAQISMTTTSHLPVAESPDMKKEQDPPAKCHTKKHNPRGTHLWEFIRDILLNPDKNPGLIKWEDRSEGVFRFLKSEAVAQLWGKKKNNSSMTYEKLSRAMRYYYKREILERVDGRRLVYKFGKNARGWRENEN
Conditions: protein: recombinant; tags: N-terminal GST; dsDNA, one strand shown. A digest of the protocol:
as §1

For another test, the target named is SPI1 (Homo sapiens, UniProt P17947 1-270). As to conditions: protein: recombinant; tags: N-terminal GST; dsDNA, one strand shown. A digest of the protocol:
as §1

Another test addresses SPIB (Homo sapiens, UniProt Q01892 1-262). Conditions: protein: recombinant; tags: N-terminal GST; dsDNA, one strand shown. In outline:
as §1

A further test concerns the target T6, ELK3 (Homo sapiens, UniProt P41970 1-407).
T6 sequence: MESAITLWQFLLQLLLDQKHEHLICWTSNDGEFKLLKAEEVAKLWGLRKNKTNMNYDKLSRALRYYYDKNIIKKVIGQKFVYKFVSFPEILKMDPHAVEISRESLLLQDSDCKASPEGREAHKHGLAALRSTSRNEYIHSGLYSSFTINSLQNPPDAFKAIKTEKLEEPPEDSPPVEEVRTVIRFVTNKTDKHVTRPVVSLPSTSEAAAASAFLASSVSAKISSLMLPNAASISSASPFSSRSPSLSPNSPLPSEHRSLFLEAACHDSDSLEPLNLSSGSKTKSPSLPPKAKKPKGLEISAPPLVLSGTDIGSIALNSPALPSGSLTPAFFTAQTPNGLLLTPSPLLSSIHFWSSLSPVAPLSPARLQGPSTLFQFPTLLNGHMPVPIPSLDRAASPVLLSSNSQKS
Conditions: protein: recombinant; tags: N-terminal GST; dsDNA, one strand shown. In outline: as §1

A further test addresses T7, FEV (Homo sapiens, UniProt Q99581 1-238).
T7 sequence: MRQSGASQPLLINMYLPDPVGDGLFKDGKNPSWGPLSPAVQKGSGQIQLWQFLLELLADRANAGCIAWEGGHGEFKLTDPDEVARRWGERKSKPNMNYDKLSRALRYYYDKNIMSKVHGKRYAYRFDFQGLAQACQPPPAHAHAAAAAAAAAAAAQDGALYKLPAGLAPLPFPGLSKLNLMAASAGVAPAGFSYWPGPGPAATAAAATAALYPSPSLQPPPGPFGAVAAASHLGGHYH
Conditions: protein: recombinant; tags: N-terminal GST; dsDNA, one strand shown. A digest of the protocol:
as §1

The next test deals with ETV5 (Homo sapiens, UniProt P41161 1-510). As to conditions: protein: recombinant; tags: N-terminal GST; dsDNA, one strand shown. In outline:
as §1

The target in another test is HSF1 (Homo sapiens, UniProt Q00613 1-529). As to conditions: protein: recombinant; tags: N-terminal GST; chain copies: 3; dsDNA, one strand shown. A digest of the protocol:
as §1

The target in another test is T8, SPIC (Homo sapiens, UniProt Q8N5J4 1-248).
T8 sequence: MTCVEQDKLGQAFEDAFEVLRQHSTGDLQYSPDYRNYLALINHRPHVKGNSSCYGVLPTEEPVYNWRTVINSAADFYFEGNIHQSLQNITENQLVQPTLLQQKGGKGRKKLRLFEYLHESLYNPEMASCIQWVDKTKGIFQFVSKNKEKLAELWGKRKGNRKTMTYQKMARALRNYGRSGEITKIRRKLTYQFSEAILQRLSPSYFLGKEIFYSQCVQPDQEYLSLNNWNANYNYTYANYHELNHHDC
As to conditions: protein: recombinant; tags: N-terminal GST; dsDNA, one strand shown. In outline: as §1

For another test, the target named is ELF4 (Homo sapiens, UniProt Q99607 1-663). Conditions: protein: recombinant; tags: N-terminal GST; dsDNA, one strand shown. In outline: as §1
Sequence of ELF4 (Q99607 whole entry): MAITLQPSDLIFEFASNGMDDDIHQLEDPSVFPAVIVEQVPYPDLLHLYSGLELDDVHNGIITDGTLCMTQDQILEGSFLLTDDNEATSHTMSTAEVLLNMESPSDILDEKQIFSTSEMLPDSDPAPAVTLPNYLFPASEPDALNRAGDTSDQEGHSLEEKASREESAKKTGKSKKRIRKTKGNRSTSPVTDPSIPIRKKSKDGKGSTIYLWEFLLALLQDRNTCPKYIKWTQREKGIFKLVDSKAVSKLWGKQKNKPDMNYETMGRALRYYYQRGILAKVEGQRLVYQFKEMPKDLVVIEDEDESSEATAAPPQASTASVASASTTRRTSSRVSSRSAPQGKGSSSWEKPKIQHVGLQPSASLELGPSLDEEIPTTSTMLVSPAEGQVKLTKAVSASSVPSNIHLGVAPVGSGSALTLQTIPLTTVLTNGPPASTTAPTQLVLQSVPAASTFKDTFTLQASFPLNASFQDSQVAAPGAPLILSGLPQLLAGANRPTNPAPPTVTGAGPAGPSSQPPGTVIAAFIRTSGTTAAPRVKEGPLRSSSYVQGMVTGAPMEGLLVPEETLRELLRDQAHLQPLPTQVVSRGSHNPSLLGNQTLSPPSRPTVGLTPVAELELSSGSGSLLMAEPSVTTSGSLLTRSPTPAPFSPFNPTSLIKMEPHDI
For the next test, the target named is T9, ELK4 (Homo sapiens, UniProt P28324-2 1-405).
T9 sequence: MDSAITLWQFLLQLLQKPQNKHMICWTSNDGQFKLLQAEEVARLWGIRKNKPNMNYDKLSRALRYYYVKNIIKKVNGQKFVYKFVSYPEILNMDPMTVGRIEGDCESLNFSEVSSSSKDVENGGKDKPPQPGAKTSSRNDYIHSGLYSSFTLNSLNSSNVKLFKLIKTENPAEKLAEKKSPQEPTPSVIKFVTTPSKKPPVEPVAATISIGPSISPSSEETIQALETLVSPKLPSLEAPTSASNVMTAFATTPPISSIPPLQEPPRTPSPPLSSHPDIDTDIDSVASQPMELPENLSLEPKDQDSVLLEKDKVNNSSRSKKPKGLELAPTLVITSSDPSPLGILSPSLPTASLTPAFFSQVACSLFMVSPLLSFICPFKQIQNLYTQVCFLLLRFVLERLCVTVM
Conditions: protein: recombinant; tags: N-terminal GST; dsDNA, one strand shown. In outline: as §1

The next test deals with T10, ETV2 (Homo sapiens, UniProt O00321 1-342).
T10 sequence: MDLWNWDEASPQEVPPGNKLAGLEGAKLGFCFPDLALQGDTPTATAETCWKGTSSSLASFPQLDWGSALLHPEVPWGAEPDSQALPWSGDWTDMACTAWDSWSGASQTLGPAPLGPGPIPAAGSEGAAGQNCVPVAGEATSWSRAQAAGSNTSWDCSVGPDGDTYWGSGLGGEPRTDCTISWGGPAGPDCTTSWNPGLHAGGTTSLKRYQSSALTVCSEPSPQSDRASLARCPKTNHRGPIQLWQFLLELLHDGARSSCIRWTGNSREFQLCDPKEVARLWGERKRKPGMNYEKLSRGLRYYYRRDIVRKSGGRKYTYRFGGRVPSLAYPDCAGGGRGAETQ
As to conditions: protein: recombinant; tags: N-terminal GST; dsDNA, one strand shown. In outline: as §1

The next test has as its target T11, ELF3 (Homo sapiens, UniProt P78545 1-371).
T11 sequence: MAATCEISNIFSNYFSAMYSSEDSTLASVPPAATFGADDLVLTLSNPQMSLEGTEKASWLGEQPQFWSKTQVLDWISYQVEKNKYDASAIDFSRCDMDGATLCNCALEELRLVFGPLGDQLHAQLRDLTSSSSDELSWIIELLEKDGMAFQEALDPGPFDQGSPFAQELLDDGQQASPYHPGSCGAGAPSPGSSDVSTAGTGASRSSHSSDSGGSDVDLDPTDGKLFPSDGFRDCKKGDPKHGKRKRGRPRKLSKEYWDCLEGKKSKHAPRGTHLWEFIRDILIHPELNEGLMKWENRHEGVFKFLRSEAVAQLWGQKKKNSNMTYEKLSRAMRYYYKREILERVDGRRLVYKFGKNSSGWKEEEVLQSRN
Conditions: protein: recombinant; tags: N-terminal GST; dsDNA, one strand shown. A digest of the protocol: as §1

A further test has as its target CRX (Homo sapiens, UniProt O43186 1-299). As to conditions: protein: recombinant; tags: N-terminal GST; dsDNA, one strand shown. In outline: as §1
In a further test the target is ETV1 (Homo sapiens, UniProt P50549 1-477). Conditions: protein: recombinant; tags: N-terminal GST; dsDNA, one strand shown. A digest of the protocol:
as §1

Sequence of ETV1 (P50549 whole entry): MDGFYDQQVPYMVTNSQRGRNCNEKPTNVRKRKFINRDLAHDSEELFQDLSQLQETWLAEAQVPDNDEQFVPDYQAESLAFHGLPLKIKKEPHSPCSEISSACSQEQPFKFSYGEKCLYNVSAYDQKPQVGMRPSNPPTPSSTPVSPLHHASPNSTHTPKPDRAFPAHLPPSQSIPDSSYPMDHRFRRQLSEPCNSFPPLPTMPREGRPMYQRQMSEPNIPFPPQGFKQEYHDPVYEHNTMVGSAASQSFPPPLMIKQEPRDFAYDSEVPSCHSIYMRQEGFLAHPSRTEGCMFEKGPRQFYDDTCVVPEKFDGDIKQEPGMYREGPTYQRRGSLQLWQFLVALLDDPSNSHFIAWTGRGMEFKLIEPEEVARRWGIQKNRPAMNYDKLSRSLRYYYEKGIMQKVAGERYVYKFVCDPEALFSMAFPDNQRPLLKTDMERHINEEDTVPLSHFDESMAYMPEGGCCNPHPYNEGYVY
Sequence of ETV5 (P41161 whole entry): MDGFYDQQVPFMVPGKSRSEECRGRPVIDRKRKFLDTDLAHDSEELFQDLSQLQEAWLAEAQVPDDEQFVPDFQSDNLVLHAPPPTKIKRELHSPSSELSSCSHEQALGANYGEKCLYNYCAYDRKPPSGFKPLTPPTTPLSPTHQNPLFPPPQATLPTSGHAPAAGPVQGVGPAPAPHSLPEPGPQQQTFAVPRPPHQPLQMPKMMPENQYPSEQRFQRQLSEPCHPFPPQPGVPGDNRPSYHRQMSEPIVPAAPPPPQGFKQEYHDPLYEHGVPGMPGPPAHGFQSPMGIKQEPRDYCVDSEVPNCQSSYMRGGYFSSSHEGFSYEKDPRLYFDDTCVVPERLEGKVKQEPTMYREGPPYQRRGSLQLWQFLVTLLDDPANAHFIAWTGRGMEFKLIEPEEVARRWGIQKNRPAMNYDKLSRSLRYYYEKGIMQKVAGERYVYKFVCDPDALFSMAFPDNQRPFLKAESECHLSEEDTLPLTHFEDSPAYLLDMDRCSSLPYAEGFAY
Sequence of HSF1 (Q00613 whole entry): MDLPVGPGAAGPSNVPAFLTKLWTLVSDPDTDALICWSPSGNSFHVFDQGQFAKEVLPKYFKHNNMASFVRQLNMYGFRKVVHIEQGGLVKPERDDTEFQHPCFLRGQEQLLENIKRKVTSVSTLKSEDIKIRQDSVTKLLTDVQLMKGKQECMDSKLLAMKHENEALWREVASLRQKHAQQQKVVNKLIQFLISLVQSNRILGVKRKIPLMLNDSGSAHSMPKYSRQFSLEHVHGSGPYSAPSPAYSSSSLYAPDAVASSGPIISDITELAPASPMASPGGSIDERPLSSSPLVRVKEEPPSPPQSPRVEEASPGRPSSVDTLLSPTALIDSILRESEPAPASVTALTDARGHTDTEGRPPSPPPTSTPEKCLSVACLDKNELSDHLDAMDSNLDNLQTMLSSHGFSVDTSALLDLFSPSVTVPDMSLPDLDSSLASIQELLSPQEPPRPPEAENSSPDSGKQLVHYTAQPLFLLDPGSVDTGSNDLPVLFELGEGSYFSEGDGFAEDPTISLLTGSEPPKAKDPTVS
Sequence of SPIB (Q01892 whole entry): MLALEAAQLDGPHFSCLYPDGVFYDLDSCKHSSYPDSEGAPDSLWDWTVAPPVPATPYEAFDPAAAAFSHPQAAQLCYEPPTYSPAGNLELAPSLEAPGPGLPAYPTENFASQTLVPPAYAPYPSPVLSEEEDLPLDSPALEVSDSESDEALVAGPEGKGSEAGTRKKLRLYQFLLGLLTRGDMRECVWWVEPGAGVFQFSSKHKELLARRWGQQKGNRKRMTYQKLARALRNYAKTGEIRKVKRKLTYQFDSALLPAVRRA
Sequence of CRX (O43186 whole entry): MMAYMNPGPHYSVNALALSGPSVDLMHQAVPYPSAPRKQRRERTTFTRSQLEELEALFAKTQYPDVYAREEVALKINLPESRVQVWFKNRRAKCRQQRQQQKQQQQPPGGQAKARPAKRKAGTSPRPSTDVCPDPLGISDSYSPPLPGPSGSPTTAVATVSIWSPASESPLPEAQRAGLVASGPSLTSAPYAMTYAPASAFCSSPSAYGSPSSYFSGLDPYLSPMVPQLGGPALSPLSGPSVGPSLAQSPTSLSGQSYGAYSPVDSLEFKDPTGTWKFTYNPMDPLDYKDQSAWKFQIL
Sequence of ELF1 (P32519 whole entry): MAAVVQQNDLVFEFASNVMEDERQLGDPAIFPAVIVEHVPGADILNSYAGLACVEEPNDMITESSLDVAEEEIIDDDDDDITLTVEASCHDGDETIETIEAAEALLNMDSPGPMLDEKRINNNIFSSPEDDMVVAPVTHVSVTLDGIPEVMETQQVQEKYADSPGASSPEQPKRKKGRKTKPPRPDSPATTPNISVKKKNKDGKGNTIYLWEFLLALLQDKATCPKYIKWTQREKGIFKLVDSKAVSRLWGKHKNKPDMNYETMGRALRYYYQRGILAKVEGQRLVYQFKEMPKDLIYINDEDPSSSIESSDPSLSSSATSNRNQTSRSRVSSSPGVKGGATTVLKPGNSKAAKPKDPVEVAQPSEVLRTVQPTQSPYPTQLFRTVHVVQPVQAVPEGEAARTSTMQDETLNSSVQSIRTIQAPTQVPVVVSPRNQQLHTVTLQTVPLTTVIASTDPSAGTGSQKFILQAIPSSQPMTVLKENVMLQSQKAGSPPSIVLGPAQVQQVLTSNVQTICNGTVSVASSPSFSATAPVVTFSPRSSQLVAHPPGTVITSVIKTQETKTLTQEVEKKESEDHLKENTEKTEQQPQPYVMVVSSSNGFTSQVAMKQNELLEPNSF

Take CTGATC: the binding signal with FLI1 is 1.16 fold enrichment (6-mer frequency, TF over GST control); with ELK1, 1.54 fold enrichment (6-mer frequency, TF over GST control); in the test with GABPA it was 1.4 fold enrichment (6-mer frequency, TF over GST control); with ERG it was 1.42 fold enrichment (6-mer frequency, TF over GST control); in the test with ELF1 it was 1.4 fold enrichment (6-mer frequency, TF over GST control); with EHF, 1.39 fold enrichment (6-mer frequency, TF over GST control). For the same sequence, the binding signal was 1.27 fold enrichment (6-mer frequency, TF over GST control) with SPI1; 1.4 fold enrichment (6-mer frequency, TF over GST control) with SPIB; 1.4 fold enrichment (6-mer frequency, TF over GST control) with ELK3; 1.31 fold enrichment (6-mer frequency, TF over GST control) in the test with FEV; 1.29 fold enrichment (6-mer frequency, TF over GST control) with ETV5; 1.53 fold enrichment (6-mer frequency, TF over GST control) with HSF1. The binding signal with SPIC is 1.57 fold enrichment (6-mer frequency, TF over GST control); with ELF4, 1.41 fold enrichment (6-mer frequency, TF over GST control); with ELK4, 1.39 fold enrichment (6-mer frequency, TF over GST control); in the test with ETV2 it was 1.13 fold enrichment (6-mer frequency, TF over GST control); with ELF3, 1.25 fold enrichment (6-mer frequency, TF over GST control); with CRX, 1.95 fold enrichment (6-mer frequency, TF over GST control). Moreover, the binding signal with ETV1 was 1.43 fold enrichment (6-mer frequency, TF over GST control).
